Measured values: PubChem BioAssay (NCATS)
Several values for one entry are separate records, joined by “and”; a condition that tells them apart may be missing. Equal values may be shown once. Results filed as inconclusive are left out. A call without a number means that no potency is given here. More than one record can exist for a structure, and the calls need not agree. Activity calls are given as the source filed them. Unless noted, calls come from the whole dose curve; as a rule, active = well fitted curve in the direction sought with a large enough effect; inconclusive = small, poorly fitted or top-dose-only effect, or another doubt; inactive = no such curve, though single readings can be large; an effect the other way counts as inactive or inconclusive.

How the values were obtained:
[1] = molecular target: Cytochrome P450 1A2 (Homo sapiens) (UniProt P05177); assay: p450-cyp1a2 (AID 410; calls by dose curve; note: potency is the fitted concentration of half-maximal effect)
In short: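 20nM CYP1A2, 100uM Luciferin-ME (=Km), 100mM KPO4; cpd 10 min RT; +NADPH regen, 60 min RT; stop/detect 20 min; luminescence. Normalized to furafylline 57 uM = full inhibition.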

[2] = molecular target: Glucocorticoid receptor (Homo sapiens) (UniProt P04150); assay: GR-GFP Redistribution (AID 450;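 active = compounds whose dose series gives a full or clear partial fitted curve of increased nuclear translocation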; note: potency is the fitted concentration of half-maximal effect); details: U2OS GR-GFP nuclear translocation, laser cytometry, 2 h
[3] = molecular target: Mitogen-activated protein kinase 10 (Mus musculus) (UniProt Q61831); assay: JNK3 AlphaScreen Assay (AID 530; active = well fitted curve in either direction with a large enough effect, not every such curve was filed as active;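 note: kinase came from lysate of stimulated human HepG2 cells; signal reports phosphorylation of biotinylated GST-cJun 1-79 at Ser73 with 10 µM ATP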)
In short: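 Biotinylated GST-cJun(1-79) served as substrate for JNK3 in HepG2 lysates stimulated with IL-1beta and TNF-alpha. ATP was 10 uM final, pH 7.6. Ser73 phosphorylation was quantified by AlphaScreen (680 nm excitation).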

[4] = molecular target: 3',5'-cyclic-AMP phosphodiesterase 4B (Homo sapiens) (UniProt Q07343); assay: qHTS Assay for Inhibitors of PDE-IV (AID 607; active = well fitted activation curve with a large enough effect in the main read-out, with a control signal flat, not every such curve was filed as active)
In short: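 Cell-based read-out of cAMP via a modified cyclic nucleotide-gated channel and membrane potential dye (535/590 nm) in HEK293 cells expressing PDE4 endogenously. Compounds tested up to 22.9 uM final; 100 uM RO 20-1724 reference.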

[5] = qHTS Assay for Lipid Storage Modulators (AID 1519; calls by dose curve); details: Drosophila S3 cells, BODIPY lipid droplet/cell ratio, laser cytometry, cells loaded with oleic acid
In short: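 Cells seeded at 5,000 per well were treated with compounds over a concentration series and loaded with oleic acid (400 uM, as added). Lipid droplet fluorescence (488 nm excitation, 500-530 nm channel) was read by laser-scanning cytometry and normalized to 20 uM Triacsin C.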

[6] = molecular target: Ubiquitin carboxyl-terminal hydrolase 1 (Homo sapiens) (UniProt O94782); assay: Inhibitors of USP1/UAF1: Pilot qHTS (AID 504865); note: nearly all actives have a fitted effect of over 35% in size; note: potency is the fitted concentration of half-maximal effect;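 for activity change, negative = inhibition: rhodamine fluorescence freed from ubiquitin-rhodamine substrate followed over time; top concentration of the series differs between compounds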
In short: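 Kinetic fluorescence assay: 1nM USP1/UAF1, 15 min compound preincubation, then 150nM Ub-Rho; 480/540 nm.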

[7] = molecular target: DNA dC->dU-editing enzyme APOBEC-3G (Homo sapiens) (UniProt Q9HC16); assay: qHTS for inhibitors of Vif-A3G interactions: Validation (AID 588379)
In short: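 Yellow fluorescence (Ex 488, Em 500-530) of Vif-coexpressing HeLa A3G-eYFP cells, scanned by Acumen cytometer, reports blocked A3G degradation. Cells plated at 700/well overnight at 37 deg C before compound addition, then a further overnight compound incubation at 37 deg C.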

[8] = system: Zika virus NS2B-NS3 protease; assay: Primary screen GU AMC qHTS for Zika virus inhibitors (AID 1347154); note: nearly all actives have a fitted effect of over 70% in size; note: potency is the fitted concentration of half-maximal effect
In short: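 Unlinked Zika NS2B hydrophilic domain/NS3 protease domain noncovalent complex (25 nM final) in 10 mM Tris-HCl pH 8.0, 0.01% Tween 20, with AMC peptide substrate. Fluorescence (ex 340, em 450 nm) change over 15 min, room temperature; percent inhibition fitted to 4-parameter Hill equation.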

[9] = Primary qHTS for small molecule stabilizers of the endoplasmic reticulum resident proteome: Secreted ER Calcium Modulated Protein (SERCaMP) assay (AID 1508630)
In short: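 The SH-SY5Y reporter protocol was run at 3 concentrations up to 38.3 uM (primary) or 11 concentrations (follow-up): 16 h compound, 100 nM thapsigargin for 4 h, then extracellular luciferase luminescence.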

[10] = molecular target: Glucocorticoid receptor (Homo sapiens) (UniProt P04150); assay: GR-EFC Redistribution (AID 451; calls by dose curve; note: potency is the fitted concentration of half-maximal effect); details: CHO-K1 GR-EFC translocation, beta-gal luminescence, 2 h
In short: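 CHO-K1 cells stably expressing nuclear-localized β-gal enzyme acceptor and GR fused C-terminally to the enzyme donor fragment; ligand-driven nuclear translocation restores β-gal by complementation. Compounds titrated up to 46 uM final, 2 h at 37 °C; luminescence read.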

[11] = molecular target: Voltage-gated inwardly rectifying potassium channel KCNH2 (Homo sapiens) (UniProt Q12809); assay: qHTS Assay for Small Molecule Inhibitors of the Human hERG Channel Activity (AID 588834);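 note: U2OS cells transduced with hERG by BacMam; top concentration of the series differs between compounds; lower thallium flux fluorescence means stronger hERG block; nearly all actives have a fitted effect of over 50% in size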
In short: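 Cells were infected with hERG-BacMam virus for 4 hrs at room temperature, grown overnight, then seeded at 2000/well. After dye loading and roughly 10 min compound treatment, thallium influx was triggered and fluorescence recorded.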

[12] = Counterscreen qHTS for small molecule stabilizers of the endoplasmic reticulum resident proteome: GLuc-NoTag assay (AID 1508627); note: potency is the fitted concentration of half-maximal effect
In short: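 Secreted GLuc lacking the SERCaMP modification is measured in SH-SY5Y cells exposed to compound for 19 h and then to thapsigargin (100 nM, 4 h) to deplete ER calcium; hits retested at 11 concentrations, up to 76.6 uM.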

[13] = Confirmatory qHTS for small molecule stabilizers of the endoplasmic reticulum resident proteome: Secreted ER Calcium Modulated Protein (SERCaMP) assay (AID 1508628); note: nearly all actives have a fitted effect of over 40% in size; note: potency is the fitted concentration of half-maximal effect
In short: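 GLuc-SERCaMP-expressing SH-SY5Y cells, pretreated 16 h with compound, are challenged with thapsigargin to empty ER calcium stores; after 4 h, coelenterazine is added directly to the medium and luminescence is imaged.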

[14] = Cell Viability qHTS for small molecule stabilizers of the endoplasmic reticulum resident proteome (AID 1508629); details: cell viability counter-screen, 100 nM thapsigargin for final 4 h;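 note: human SH-SY5Y neuroblastoma cells carrying the GLuc-SERCaMP reporter; compound exposure about 46 h in total before the viability read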
[15] = measured here: cell count channel max response
[16] = measured here: lipid channel max response

Chain of 3',5'-cyclic-AMP phosphodiesterase 4B (Homo sapiens) (Q07343 whole entry, looked up): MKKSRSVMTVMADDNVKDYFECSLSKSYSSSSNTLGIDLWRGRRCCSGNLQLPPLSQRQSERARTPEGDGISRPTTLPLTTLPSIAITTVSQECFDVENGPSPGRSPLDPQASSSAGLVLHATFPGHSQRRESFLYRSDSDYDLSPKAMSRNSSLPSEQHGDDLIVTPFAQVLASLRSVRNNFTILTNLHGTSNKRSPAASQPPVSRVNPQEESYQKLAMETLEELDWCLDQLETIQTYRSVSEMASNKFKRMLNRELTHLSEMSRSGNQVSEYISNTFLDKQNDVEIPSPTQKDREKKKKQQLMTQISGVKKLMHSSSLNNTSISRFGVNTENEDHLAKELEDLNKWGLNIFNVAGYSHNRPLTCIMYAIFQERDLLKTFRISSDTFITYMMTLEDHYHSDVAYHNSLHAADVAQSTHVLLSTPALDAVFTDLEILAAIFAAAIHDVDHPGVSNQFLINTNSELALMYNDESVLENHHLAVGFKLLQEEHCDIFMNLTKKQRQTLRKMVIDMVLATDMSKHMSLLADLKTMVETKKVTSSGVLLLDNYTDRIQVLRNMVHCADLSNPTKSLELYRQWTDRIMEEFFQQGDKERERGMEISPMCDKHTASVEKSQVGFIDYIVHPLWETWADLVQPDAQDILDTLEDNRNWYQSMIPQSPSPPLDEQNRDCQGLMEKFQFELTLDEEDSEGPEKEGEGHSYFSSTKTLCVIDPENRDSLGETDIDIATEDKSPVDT
Chain of DNA dC->dU-editing enzyme APOBEC-3G (Homo sapiens) (Q9HC16 whole entry, looked up): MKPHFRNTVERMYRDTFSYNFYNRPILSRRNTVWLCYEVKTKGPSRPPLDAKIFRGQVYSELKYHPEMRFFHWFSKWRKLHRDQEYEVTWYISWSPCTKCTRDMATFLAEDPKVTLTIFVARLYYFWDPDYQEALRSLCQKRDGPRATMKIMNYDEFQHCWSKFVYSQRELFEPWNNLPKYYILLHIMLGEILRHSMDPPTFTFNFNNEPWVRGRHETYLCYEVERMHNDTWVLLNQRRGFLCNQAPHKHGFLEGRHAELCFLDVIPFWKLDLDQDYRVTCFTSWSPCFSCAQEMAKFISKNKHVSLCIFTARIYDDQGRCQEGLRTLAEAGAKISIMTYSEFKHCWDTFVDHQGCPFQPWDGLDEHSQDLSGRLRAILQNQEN
Chain of Ubiquitin carboxyl-terminal hydrolase 1 (Homo sapiens) (O94782 whole entry, looked up): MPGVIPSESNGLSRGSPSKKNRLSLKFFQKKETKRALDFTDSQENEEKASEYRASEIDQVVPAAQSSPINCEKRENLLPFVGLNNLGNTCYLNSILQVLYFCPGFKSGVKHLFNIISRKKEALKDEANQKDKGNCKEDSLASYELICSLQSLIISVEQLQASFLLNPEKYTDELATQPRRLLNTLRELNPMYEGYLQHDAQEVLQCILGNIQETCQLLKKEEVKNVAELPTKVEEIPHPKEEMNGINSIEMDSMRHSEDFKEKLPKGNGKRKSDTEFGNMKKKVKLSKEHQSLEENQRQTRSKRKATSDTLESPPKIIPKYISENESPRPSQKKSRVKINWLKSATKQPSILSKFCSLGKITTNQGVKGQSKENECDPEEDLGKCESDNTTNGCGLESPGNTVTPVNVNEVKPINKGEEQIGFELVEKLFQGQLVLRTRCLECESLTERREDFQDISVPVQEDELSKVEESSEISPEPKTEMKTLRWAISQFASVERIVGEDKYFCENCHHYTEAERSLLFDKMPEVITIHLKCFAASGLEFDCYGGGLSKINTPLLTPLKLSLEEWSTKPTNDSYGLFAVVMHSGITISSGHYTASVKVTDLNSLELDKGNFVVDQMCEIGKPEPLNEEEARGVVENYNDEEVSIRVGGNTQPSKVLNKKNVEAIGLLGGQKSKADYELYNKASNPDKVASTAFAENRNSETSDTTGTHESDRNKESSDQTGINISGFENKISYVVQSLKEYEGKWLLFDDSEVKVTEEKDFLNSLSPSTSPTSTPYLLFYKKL
Chain of Cytochrome P450 1A2 (Homo sapiens) (P05177 whole entry, looked up): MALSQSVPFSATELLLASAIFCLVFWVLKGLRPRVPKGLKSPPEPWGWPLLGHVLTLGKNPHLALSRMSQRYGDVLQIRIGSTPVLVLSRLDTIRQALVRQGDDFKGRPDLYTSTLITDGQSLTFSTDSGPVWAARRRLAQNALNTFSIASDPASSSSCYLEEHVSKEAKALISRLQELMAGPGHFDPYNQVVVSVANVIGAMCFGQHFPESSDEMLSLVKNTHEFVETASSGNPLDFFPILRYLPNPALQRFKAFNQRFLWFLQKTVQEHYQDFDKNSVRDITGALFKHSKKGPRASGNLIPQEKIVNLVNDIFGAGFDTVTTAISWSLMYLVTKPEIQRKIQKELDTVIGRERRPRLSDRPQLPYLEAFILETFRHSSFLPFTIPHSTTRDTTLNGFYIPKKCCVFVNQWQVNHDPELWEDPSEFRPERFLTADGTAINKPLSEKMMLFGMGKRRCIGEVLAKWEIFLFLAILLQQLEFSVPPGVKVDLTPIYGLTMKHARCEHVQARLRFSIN
Chain of Glucocorticoid receptor (Homo sapiens) (P04150 whole entry, looked up, the tested form may be a part): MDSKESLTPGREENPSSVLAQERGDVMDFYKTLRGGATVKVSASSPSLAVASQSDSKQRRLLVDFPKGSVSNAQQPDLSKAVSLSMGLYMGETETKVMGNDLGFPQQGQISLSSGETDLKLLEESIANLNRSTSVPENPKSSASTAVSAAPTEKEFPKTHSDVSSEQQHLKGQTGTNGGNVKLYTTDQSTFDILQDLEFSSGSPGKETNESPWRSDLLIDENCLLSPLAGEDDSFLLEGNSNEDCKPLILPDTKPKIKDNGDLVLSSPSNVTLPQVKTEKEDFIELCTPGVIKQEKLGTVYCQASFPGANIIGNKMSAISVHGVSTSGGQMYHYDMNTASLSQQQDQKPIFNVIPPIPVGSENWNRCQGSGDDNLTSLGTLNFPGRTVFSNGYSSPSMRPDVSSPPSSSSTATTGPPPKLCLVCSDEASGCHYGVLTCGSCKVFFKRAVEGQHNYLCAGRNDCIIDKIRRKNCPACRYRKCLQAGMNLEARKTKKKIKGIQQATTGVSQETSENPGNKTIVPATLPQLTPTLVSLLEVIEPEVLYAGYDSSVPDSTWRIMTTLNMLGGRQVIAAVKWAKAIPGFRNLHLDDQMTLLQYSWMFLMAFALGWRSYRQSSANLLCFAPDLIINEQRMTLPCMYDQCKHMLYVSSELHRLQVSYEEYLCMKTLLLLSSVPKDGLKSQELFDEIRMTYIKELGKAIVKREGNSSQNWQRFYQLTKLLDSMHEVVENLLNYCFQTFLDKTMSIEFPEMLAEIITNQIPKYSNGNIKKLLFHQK
Chain of Voltage-gated inwardly rectifying potassium channel KCNH2 (Homo sapiens) (Q12809 whole entry, looked up): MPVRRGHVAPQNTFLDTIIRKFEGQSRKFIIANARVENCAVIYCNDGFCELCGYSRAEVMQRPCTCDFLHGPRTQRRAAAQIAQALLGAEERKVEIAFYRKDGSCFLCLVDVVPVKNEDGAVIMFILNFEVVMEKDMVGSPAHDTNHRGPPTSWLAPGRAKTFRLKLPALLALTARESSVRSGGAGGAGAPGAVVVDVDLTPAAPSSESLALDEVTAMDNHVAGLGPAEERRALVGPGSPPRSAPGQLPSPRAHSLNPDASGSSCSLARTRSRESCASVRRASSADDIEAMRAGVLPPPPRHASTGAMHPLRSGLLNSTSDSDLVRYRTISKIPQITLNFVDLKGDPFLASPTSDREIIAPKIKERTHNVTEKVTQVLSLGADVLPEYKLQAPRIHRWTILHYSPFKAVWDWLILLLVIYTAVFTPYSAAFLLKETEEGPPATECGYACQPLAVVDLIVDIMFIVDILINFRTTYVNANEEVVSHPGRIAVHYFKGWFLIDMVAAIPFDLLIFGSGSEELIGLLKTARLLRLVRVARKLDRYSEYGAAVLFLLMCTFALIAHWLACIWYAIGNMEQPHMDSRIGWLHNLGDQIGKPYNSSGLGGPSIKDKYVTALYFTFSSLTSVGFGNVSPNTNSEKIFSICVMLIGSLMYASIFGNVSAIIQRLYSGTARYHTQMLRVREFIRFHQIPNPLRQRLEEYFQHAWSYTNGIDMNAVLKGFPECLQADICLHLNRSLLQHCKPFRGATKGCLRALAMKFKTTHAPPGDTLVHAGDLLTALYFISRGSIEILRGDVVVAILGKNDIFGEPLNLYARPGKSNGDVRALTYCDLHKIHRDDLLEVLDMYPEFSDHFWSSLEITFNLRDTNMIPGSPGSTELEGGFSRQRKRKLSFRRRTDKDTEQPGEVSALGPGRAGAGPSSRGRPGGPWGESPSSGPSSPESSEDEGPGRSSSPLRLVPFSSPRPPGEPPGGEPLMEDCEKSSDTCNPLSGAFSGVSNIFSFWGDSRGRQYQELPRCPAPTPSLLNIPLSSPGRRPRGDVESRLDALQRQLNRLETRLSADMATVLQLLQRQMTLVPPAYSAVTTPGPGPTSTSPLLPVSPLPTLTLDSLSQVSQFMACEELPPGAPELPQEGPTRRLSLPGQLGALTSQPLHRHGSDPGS

COc1ccc2c3c([nH]c2c1)C(C)=NCC3
Potency [1]: 794 nM (active) and 251 nM (active)
Potency [2]: > 20.6 µM (inactive) and > 46 µM (inactive)
outcome [3]: inactive
Potency [4]: inactive
activity change, negative = inhibition ([5]; at 25.7 µM (top of the series)): 1.66% (inactive)
max response [5, 15]: 0.146%
max response [5, 16]: 2.64%
Potency [6]: inactive
Potency [7]: inactive
Potency [8]: 21.2 µM (active)
Potency [9]: inactive

CCCCCCC(C)(C)c1cc(OC)c2c(c1)OC(C)(C)[C@@H]1CC=C(C)C[C@@H]21
Potency [8]: inactive

COc1ccc2c(c1)[nH]c1c(C)nccc12
Potency [2]: > 20.6 µM (inactive)
Potency [10]: > 20.6 µM (inactive)
outcome [3]: inactive
Potency [4]: inactive
activity change, negative = inhibition ([5]; at 25.7 µM (top of the series)): -4.61% (inactive)
activity change, negative = inhibition ([5]; at 57.5 µM (top of the series)): 2.5% (inactive)
max response [5, 15]: -2.86% and 7%
max response [5, 16]: -9.39% and 13.6%
Potency [6]: inactive
Potency [7]: inactive
Potency [8]: 3.36 µM (active)
Potency [9]: inactive

C[N+]1(C)CCc2cc3c(cc2C1C1OC(=O)c2c1ccc1c2OCO1)OCO3 (configuration not stated)
activity change, negative = inhibition ([5]; at 57.5 µM (top of the series)): 2.12% (inactive)
max response [5, 15]: 1.78%
max response [5, 16]: 1.49%
Potency [11]: inactive
Potency [8]: inactive

O=C(/C=C/c1ccc(Cl)cc1)N[C@@]12CCC(=O)[C@@H]3Oc4c(O)ccc5c4[C@@]31CCN(CC1CC1)C2C5
Potency [8]: inactive

CN(CCc1ccc(Cl)c(Cl)c1)[C@@H]1CCCC[C@@H]1N1CCCC1
Potency [8]: inactive

NC1(c2ccccc2Cl)CCCCC1=O (configuration not stated)
Potency [8]: inactive

NC(N)=NCCCCCCCCCCN=C(N)N
Potency [2]: > 46 µM (inactive)
Potency [10]: > 46 µM (inactive)
outcome [3]: inactive
Potency [4]: inactive
activity change, negative = inhibition ([5]; at 57.5 µM (top of the series)): -3.22% (inactive)
max response [5, 15]: 7.9%
max response [5, 16]: 7.14%
Potency [6]: inactive
Potency [7]: inactive
Potency [8]: inactive
Potency [12]: inactive
Potency [13]: inactive
Potency [9]: inactive

COc1ccc2[nH]cc(C3=CCNCC3)c2c1
Potency [1]: 251 nM (active)
Potency [2]: > 46 µM (inactive)
outcome [3]: inactive
Potency [6]: 44.7 µM (active)
Potency [8]: inactive
Potency [12]: 6.31 µM (active)
Potency [13]: 12.6 µM (active) and 35.5 µM (active)

c1ccc(C2CNCc3ccccc32)cc1 (configuration not stated)
Potency [8]: inactive
Potency [9]: inactive

C[C@H](NC(=O)[C@@H](N)Cc1ccc(O)cc1)C(=O)N[C@@H](Cc1ccccc1)C(=O)NCC(=O)N[C@@H](Cc1ccc(O)cc1)C(=O)N1CCC[C@H]1C(=O)N[C@@H](CO)C(N)=O
activity change, negative = inhibition [8]: 8.07% [at 6.83 µM] (inactive)
activity change, negative = inhibition [9]: -16.9% [at 3.88 µM] (inactive)

CC[C@H](Oc1ccc(Cl)cc1)C(=O)OC1C[C@H]2CC[C@@H](C1)N2C (some centres not stated)
Potency [2]: > 46 µM (inactive)
Potency [10]: > 46 µM (inactive)
outcome [3]: inactive
Potency [6]: inactive
Potency [7]: inactive
Potency [8]: inactive
Potency [12]: inactive
max response [14]: 3.6% (inactive)

CC(C)[C@@]1(NC(=O)[C@@H]2C[C@H]3c4cccc5[nH]cc(c45)C[C@@H]3N(C)C2)O[C@@]2(O)[C@H]3CCCN3C(=O)[C@H](Cc3ccccc3)N2C1=O
Potency [1]: inactive
Potency [2]: > 46 µM (inactive)
Potency [10]: > 46 µM (inactive)
outcome [3]: inactive
Potency [4]: inactive
Potency [6]: inactive
Potency [7]: inactive
Potency [8]: inactive
Potency [12]: inactive
Potency [13]: 35.5 µM (active) and inactive
max response [14]: -30.4% (inactive)

CN1CC[C@@]2(c3cccc(O)c3)Cc3nc4ccccc4cc3C[C@H]2C1
Potency [2]: > 46 µM (inactive)
Potency [10]: > 46 µM (inactive)
outcome [3]: inactive
Potency [6]: inactive
Potency [7]: inactive
Potency [8]: inactive
Potency [12]: inactive
max response [14]: -3.73% (inactive)

CC(C)(O)[C@H]1O[C@@H]2CC[C@]3(C)[C@@]4(C)c5[nH]c6ccccc6c5C[C@@H]4CC[C@]3(O)C2=CC1=O
Potency [2]: 6.76e-05 µM (active)
Potency [7]: inactive
Potency [8]: inactive
Potency [13]: 20 µM (active)

CC(C)(O)C1O[C@H]2CC[C@@]3(C)[C@@](O)(CC[C@H]4Cc5c([nH]c6ccccc56)[C@@]43C)C2=CC1=O (some centres not stated)
Potency [8]: inactive
Potency [12]: inactive
Potency [13]: 39.8 µM (active)
Potency [9]: inactive

O[C@@H]1[C@H](O)[C@H]2[C@@H](O)CCN2C[C@@H]1O
Potency [2]: > 46 µM (inactive)
Potency [10]: > 46 µM (inactive)
outcome [3]: inactive
activity change, negative = inhibition ([5]; at 57.5 µM (top of the series)): -2.53% (inactive)
max response [5, 15]: 7.43%
max response [5, 16]: 6.33%
Potency [6]: inactive
Potency [7]: inactive
Potency [8]: inactive
Potency [12]: inactive
Potency [13]: inactive
Potency [9]: inactive

CC(C)[C@H](NC(=O)[C@H](CCC(=O)O)NC(=O)[C@H](Cc1ccccc1)NC(=O)[C@H](C)NC(=O)[C@@H](N)Cc1ccc(O)cc1)C(=O)N[C@H](C(=O)NCC(N)=O)C(C)C
activity change, negative = inhibition [8]: 2.64% [at 6.83 µM] (inactive)
activity change, negative = inhibition [9]: -11.9% [at 3.88 µM] (inactive)

COC[C@H]([C@@H](O)[C@@H](O)C(=O)NCC[C@@H](C)c1nc(/C=C/C[C@H]2OC3(C[C@H](O)[C@H]2C)OC([C@@H](C[C@@H](O)[C@@H](C)[C@@H](O)[C@@H](C)/C=C(C)/C(C)=C/C=C/C(C)=C\C#N)OC)[C@@H](OP(=O)(O)O)C3(C)C)co1)N(C)C (some centres not stated)
activity change, negative = inhibition [8]: 9.25% [at 4.99 µM] (inactive)
activity change, negative = inhibition [9]: 257% [at 1.51 µM] (inactive)
